The source of these data is paper PMC12136788.

The labels stand for the following.
B1: chr5:31803264:31803265:+_ENSMUSG00000064037_ENSMUST00000076949|mus_mus|FALSE|FALSE (ssRNA)
RNA: GGGAGUUCUACAGUCCGACGAUCUGGAAAUGAGGAAGCCAGGGCCUCAGUGAUGAUUGUCCCUGAAGCUGACCAGGUAAAUACUUCAAUCUGUCCAGGUGUGUCAAUCAAGACAUAUCUGAAUGUGUUCUGGGCCUUCUCAAUCAACAGAGGAUUGAGCAUCA
B2: 64960267_64960387_5255_CDS_ENSG00000171988_ENST00000542921|human|control|control (ssRNA)
RNA: GGGAGUUCUACAGUCCGACGAUCUGAGUGAGCUGGUUCUUCUCCUUUUUUACUGCGAAUAAGUCUACAUUCUCGACACUUUUGUAAAUUAGGCCCUAUCUCACAGCAGGAGUCAUCCUGUAAAAAGGAUUCCCCAGUUUGCUUCAACAGAGGAUUGAGCAUCA
B3: chr4:76721835:76721836:+_ENSG00000138768_ENST00000264904|hu_mus|hu_hu_hu_mus_True|98_108 (ssRNA)
RNA: GGGAGUUCUACAGUCCGACGAUCGUUGGCUGGGGUUUCUGAGAUGCCUCUGGAAUAUAACUCAUGUUUGCUAAUAAAUCCUAGUUUCUCUAUGAAAUUCUCUUUGCCAAUCCUCUUCUCUAUUAGUUGCUUUAGUUUCUCUUUCAACAGAGGAUUGAGCAUCA
B4: chr1:241675328:241675329:-_ENSG00000091483_ENST00000366560|hu_hu|FALSE|FALSE (ssRNA)
RNA: GGGAGUUCUACAGUCCGACGAUCGCUUUUAUUAACAUGAUCGUUGGGAUGCACAGGUAUCUUGCUGCCAAGUUCACCUCCUAACAUUUCAAUUGCUCUAUUGCUAAUGACUUCAUUUACAUUCAUAUUUGUCUGAGUUCCUGACAACAGAGGAUUGAGCAUCA
B5: 21460886_21461006_6735_CDS_ENSMUSG00000042453_ENSMUST00000161356|mouse|control|control (ssRNA)
RNA: GGGAGUUCUACAGUCCGACGAUCAGGAUUUUUGGUGCUUAUUUUACAGGUUGGCCCAGAGUAGCCCGGGUCACAUAUACACUUGGUUCCAUUGAUGCAGCUCCCGUGCCCAUAGCACAUCUCUUCACACUGGGGACCAAUGUACAACAGAGGAUUGAGCAUCA
B6: chr10:121586544:121586545:+_ENSG00000198825_ENST00000369080|hu_mus|motif|central (ssRNA)
RNA: GGGAGUUCUACAGUCCGACGAUCCGACUGCCUAAUCGAGGUGCUGACACAAUAAUCCCACAGCUUGGGAGAAUGUAAUCGGUUGGCCCUACGCUCUCUAAAGAAUUGGCUAGCUGCUUGUCUUCCUCCGACUUAGAAUUUGUACAACAGAGGAUUGAGCAUCA
B7: chr2:153237265:153237266:-_ENSMUSG00000061411_ENSMUST00000109784|mus_mus|mus_mus_mus_hu_False|78_108 (ssRNA)
RNA: GGGAGUUCUACAGUCCGACGAUCAAAAAAAAGAAAAAAAAAGUGUCCUUGUGCCCAAAGUCUCAGAUGCUUGGAGUGUGGCUAGAAACAGCUCUUUUGGAUCCCACCUCUUUCAAAAACAAAAUGUACCAACUGGUGAGGCAGCAACAGAGGAUUGAGCAUCA
B8: chr2:153237265:153237266:-_ENSMUSG00000061411_ENSMUST00000109784|mus_mus|mus_mus_mus_hu_False|78_98 (ssRNA)
RNA: B7 RNA with G32A, A37G
B9: chr2:153237265:153237266:-_ENSMUSG00000061411_ENSMUST00000109784|mus_mus|mus_mus_mus_hu_False|78_78 (ssRNA)
RNA: B7 RNA with G32A
B10: 112580157_112582736_3545_CDS_ENSG00000153107_ENST00000341068|human|control|control (ssRNA)
RNA: GGGAGUUCUACAGUCCGACGAUCCAAAUCUCUUAAAGUGAAUCCUACAUUAGUCAUCCAGACAACCAAUCUUUCAGCUAGACUAGAAACAGAUGUAGAAUGCCUGAAACUAAACCUGUUUUCCUCUUGUUCUACUUGCAACUUCAACAGAGGAUUGAGCAUCA
B11: chr2:153237265:153237266:-_ENSMUSG00000061411_ENSMUST00000109784|mus_mus|mus_mus_mus_hu_False|58_78 (ssRNA)
RNA: B7 RNA with G32A, U78C, G79A
B12: chr2:153237265:153237266:-_ENSMUSG00000061411_ENSMUST00000109784|mus_mus|mus_mus_mus_hu_False|28_78 (ssRNA)
RNA: B7 RNA with G32A, A115G
B13: chr2:153237265:153237266:-_ENSMUSG00000061411_ENSMUST00000109784|mus_mus|FALSE|FALSE (ssRNA)
RNA: GGGAGUUCUACAGUCCGACGAUCAAAAAAAAGAAAAGAAAAGUGUCCUUGUGCCCAAAGUCUCAGAUGCUUGGAGUGCAGCUAGAAACAGCUCUUUUGGAUCCCACCUCUUUCAGAAAACAGUGUACCAACUGGUGAGGCAGGCAACAGAGGAUUGAGCAUCA
B14: 61074685_61077595_487_3pUTR_ENSG00000119541_ENST00000238497|human|control|control (ssRNA)
RNA: GGGAGUUCUACAGUCCGACGAUCUCUUUUUUUCAGGAUCAUCAGAUUCUCCUUCCCCAUCACUGUCAUUCCCCUUCUCAUCUGCUGGACUCGGCUGUCCUUCUUUCACUGGCUUCUGUGCUUUUUUCUCUUUAUUUUUCAGGUCAACAGAGGAUUGAGCAUCA
B15: chr7:149068622:149068623:-_ENSMUSG00000025139_ENSMUST00000001950|mus_hu|mus_mus_mus_hu_False|8_28 (ssRNA)
RNA: GGGAGUUCUACAGUCCGACGAUCGUGAGGCCUCUGAGUGUGGCUUGUGGUCUGUCCUGGGUUAGAGUUGUUAAUAUCACGGAACAUACCAUCUAGAACGUUCCAGUCUGCCUGACUACCUUCAUUCGCAAGAGGGCAGAAAUCCAACAGAGGAUUGAGCAUCA
B16: chr5:138634757:138634758:+_ENSMUSG00000036968_ENSMUST00000110934|mus_hu|FALSE|FALSE (ssRNA)
RNA: GGGAGUUCUACAGUCCGACGAUCGUAGACCAAGUAUCUAUCCCACCUAAAUUAUCAGCAACUCCAGGCCAUGACCCAGUGUCCCAUUCUCCUUCACGGUUUGCUGGUGUGUAGCCUCCUGGAUACAGGCAAUGUAUAUAGAUCCAACAGAGGAUUGAGCAUCA
B17: chr17:56552419:56552420:-_ENSMUSG00000013236_ENSMUST00000086828|mus_mus|mus_mus_mus_hu_False|88_88 (ssRNA)
RNA: GGGAGUUCUACAGUCCGACGAUCAAAAAAUACACUAUUUAAAAAAAAAAGAAAAAAACGGGAUACAGUUACACUGAGAGUUUUAAAAGAAAGCUGGAUUCUGGUCCCAGCCCAGUGUCCCCAGGCUGCAGAGCGGGGAGGAGCCAACAGAGGAUUGAGCAUCA
B18: chr17:56552419:56552420:-_ENSMUSG00000013236_ENSMUST00000086828|mus_mus|mus_mus_mus_hu_False|8_88 (ssRNA)
RNA: B17 RNA with C128A, A129G, G130U, A131G, G132C, C133G, G135A, G136A
B19: chr17:56552419:56552420:-_ENSMUSG00000013236_ENSMUST00000086828|mus_mus|mus_mus_mus_hu_False|58_88 (ssRNA)
RNA: B17 RNA with G77C, G79C, U81A
B20: chr17:56552419:56552420:-_ENSMUSG00000013236_ENSMUST00000086828|mus_mus|mus_mus_mus_hu_False|28_88 (ssRNA)
RNA: B17 RNA with C107U, A108U, C112A, G114A, U115A
B21: 30734625_30737523_1216_CDS_ENSG00000101337_ENST00000398022|human|control|control (ssRNA)
RNA: GGGAGUUCUACAGUCCGACGAUCCAGGGAGCUGAGGAUCAUGGGGUACUGGGGGGGCCUGAAGACGUCGCCGUGCACCAACUUCCACCCAGACUCCUCCAUGGUGUCUUCAAUGUCAUCCUCCUUGUUGUAGUUGGCAAUGUCCAACAGAGGAUUGAGCAUCA
B22: chr7:149068622:149068623:-_ENSMUSG00000025139_ENSMUST00000001950|mus_hu|mus_mus_mus_hu_False|68_68 (ssRNA)
RNA: GGGAGUUCUACAGUCCGACGAUCGUGAGGCCUCUGAGUGUGGCUUGUGGUCUGUCCUGGGUUAGAGCUGCUGGUAACACGGAACAUACCAUCUAGAACGUUCCAGUCCCGCCUGACACCUUCAUUCCCAAUGGAGAAGAAAUCCAACAGAGGAUUGAGCAUCA

Residue numbers refer to the chain shown, from its start. The full ranking holds about 24,000 sequences; the median of “enrichment r” is about 0.99, and the highest 2% start at about 3.7. The full list was thinned out, with the highest values kept by preference.

This test concerns the target T1, UNK ZnF1-3 (human, UniProt Q9C0B0 31-174).
T1 sequence: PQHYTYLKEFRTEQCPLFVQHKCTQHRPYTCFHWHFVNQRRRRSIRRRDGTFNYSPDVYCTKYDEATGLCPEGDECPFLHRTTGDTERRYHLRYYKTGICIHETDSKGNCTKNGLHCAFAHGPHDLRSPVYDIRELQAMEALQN
Put plainly: nsRBNS (natural sequence RNA bind-n-seq); RBNS binding buffer (assumed for nsRBNS): 25 mM Tris pH 7.5, 150 mM KCl, 3 mM MgCl2, 0.01% Triton X-100, 500 ug/ml BSA, 20 U/ml SUPERase-In, 4 C; UNK is unkempt and MSI1 is Musashi-1; names of the RNAs are library labels; protein concentration not given here; high values mean tight binding.
B1 registered a binding signal of 0.591 enrichment R. In the case of B2 it was 0.8 enrichment R; in that of B3, 0.409 enrichment R; in that of B4, 0.465 enrichment R. In the case of B5, the binding signal is 0.458 enrichment R. To B6 belongs 1.12 enrichment R; to B7, 3.65 enrichment R.

Turning to B8, the binding signal amounted to 4.81 enrichment R. In the case of B9 it was 5.71 enrichment R; in that of B10, 0.842 enrichment R; in that of B11, 6.45 enrichment R. In the case of B12 it was 4.56 enrichment R; in that of B13, 1.55 enrichment R; in that of B14, 0.231 enrichment R.

Turning to B15, the binding signal is 0.726 enrichment R.

Molecule B16 returned a binding signal of 0.757 enrichment R. In the case of B17 it was 7.69 enrichment R. For the molecule B18, the binding signal was 6.77 enrichment R. In the case of B19 it was 12.3 enrichment R; in that of B20, 8.27 enrichment R. Consider B21, for which the binding signal amounted to 0.573 enrichment R. To B22 belongs 0.824 enrichment R.
